# This excerpt belongs to a sample that is enriched for hits.
# PL biosyn Enam – animal cell phospholipid biosynthesis inhibition, Enamine screen; ZR-82 CHO cells, pyrene fatty acid UV survival, CellTiter Blue; peroxisome-deficient CHO-K1 mutant line; plus DGAT-1, DGAT-2 and ACAT inhibitors; 20,000 compounds, 0.4% hits; AID 1347385; calls only at 10 µM;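 active = cell survival signal 2 SD away from solvent-only control wells, confirmed on one or two retests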;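 also: 3 h compound exposure then viability read about one day after UV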
# Starred values were filed as active, the others as inactive; i = inactive; + = active, no number.
SMILES,PL biosyn Enam
FC(F)Oc1ccc(NC(=S)NC2CCCCCCC2)cc1,+
Cc1cc(C(=O)CSc2nnnn2C2CCCC2)c(C)n1CC1CCCO1 (stereo not given),i
CC1CC(Sc2nnc(-c3ccc(C(C)(C)C)cc3)n2C2CCCC2)C(=O)O1 (stereo not given),i
CN1/C(=C\C=Nc2ccccc2N)C(C)(C)c2ccccc21,+
COc1cc(-c2csc(N)n2)cc(OC)c1OC,i
Cc1ccc(-c2nn3c(=S)[nH]nc3c3ccccc23)cc1,i
Clc1ccc(NN=C2c3ccccc3-c3ccccc32)cc1,i
O=C(CSc1nnc(Cc2cccs2)n1C1CCCCC1)c1ccc(Cl)s1,i
Clc1ccc(NN=C2c3ccccc3-c3ccccc32)cc1Cl,i
CN(C)c1ccc(N=Nc2ccc([N+](=O)[O-])cc2C(F)(F)F)cc1,+
Fc1ccc(/C=N/Nc2nncc3ccccc23)cc1F,i
CC1(C)CC(=O)C=C(Nn2cnc3sc4c(c3c2=O)CCCC4)C1,i
O=S(=O)(c1ccc(Cl)cc1)N1CCN(Cn2nc3sc4ccccc4n3c2=S)CC1,i
CCN(CC)CC(O)COC1CCC(C(C)(C)C)CC1 (stereo not given),i
O=C(/C=C/c1cccs1)NC1CCCC1,i
Cc1ccc(C)c(N=Nc2c(C)[nH]c3ccccc23)c1,+
Cc1cc(OCCOC2OCCOC2OCCOc2ccc(C(C)C)c(C)c2)ccc1C(C)C (stereo not given),i
NC(=S)N=Nc1c2[nH]c3ccccc3nc-2c2ccccc12,i
O=[N+]([O-])c1ccc(N2CCNCC2)cc1NC1C2CC3CC(C2)CC1C3 (stereo not given),+
Cn1c(=O)c2c(ncn2CC(=O)N2N=C(c3cccs3)CC2c2cccs2)n(C)c1=O (stereo not given),i
O=S1(=O)NC(=NCC2CCCO2)c2ccccc21 (stereo not given),i
c1cc2c(cc1-c1nnc(SCc3nnc(-c4cc5c(s4)CCCC5)o3)o1)OCO2,i
Fc1ccc2c(c1)/C(=N\Nc1nc3ccccc3s1)CCS2,+
CCC(C)NC(=S)NC(=O)c1ccco1 (stereo not given),i
c1cnc(SCc2cn3ccsc3n2)nc1,i
SMILES,PL biosyn Enam
Cc1cc(Sc2ncnc(N)c2[N+](=O)[O-])ncn1,+
Clc1cnc(Sc2ccc3ccccc3c2)c(Cl)c1,i
CCN1C/C(=C/c2cccs2)C(=O)/C(=C/c2cccs2)C1,i
ClC1(Cl)CC1CNc1ncnc2sccc12 (stereo not given),+
CC[n+]1ccc(/C=C/c2ccc(N(C)C)cc2)cc1,+
O=[N+]([O-])c1cccc(NN=C2c3ccccc3-c3ccccc32)c1,i
C=CCNC(=S)N/N=C1\CCS(=O)(=O)c2ccccc21,i
CC(C)NC(=S)N/N=C/C1=CCC2CC1C2(C)C (stereo not given),+
Cc1ccc(/C=N/NC(=S)N=P(N2CCOCC2)(N2CCOCC2)C(C)(C)C)o1,i
O=[N+]([O-])c1cc(C(F)(F)F)cc([N+](=O)[O-])c1N/N=C1/CCCc2ccccc21,i
Cc1[nH]c2ccccc2c1N=Nc1ccc(SC(F)F)cc1,+
CN(C)P(=Nc1ccc([N+](=O)[O-])cc1Br)(N(C)C)C(C)(C)C,i
O=[N+]([O-])c1cc(S(=O)(=O)Nc2ccccc2)ccc1N/N=C1\CC2CC=CC12 (stereo not given),i
CN1c2ccccc2C(C)(C)C12C=Cc1cc([N+](=O)[O-])ccc1O2 (stereo not given),i
Fc1ccc(-c2cc3[nH]cnc(=S)c3s2)cc1,i
Fc1ccc(C2=NNC(=NCc3ccc4c(c3)OCO4)SC2)cc1,i
c1ccc2sc(NN=C3CCCCCC3)nc2c1,i
O=[N+]([O-])c1ccc(N/N=C/c2ccc(-n3nncc3C34CC5CC(CC(C5)C3)C4)cc2)cc1,+
CN(S(=O)(=O)c1ccc(F)cc1)S(=O)(=O)c1ccc(Br)cc1,i
Clc1ccc2nc(-c3cccnc3)cc(-c3ccccc3)c2c1,i
CC(C)N=c1scc(-c2ccc3c(c2)OCCO3)n1/N=C/c1ccc(C(C)(C)C)cc1,i
O=C(CSc1nnnn1C1CCCC1)c1ccc2c(c1)CCC2,i
Cc1nc(-c2ccc3c(c2)CC(C)N3S(C)(=O)=O)cs1 (stereo not given),i
Fc1ccc(NC(=S)NNc2ccnc3cc(Cl)ccc23)cc1,i
Cn1c(=O)c2c(ncn2CC(=O)c2ccc(Br)s2)n(C)c1=O,i
SMILES,PL biosyn Enam
Oc1cccc(/C=N/n2cnnc2)c1O,i
O=C1C2CC=CCC2C(=O)N1CN1CCCC1c1cccs1 (stereo not given),i
C/C(=N\NC(=S)NC1CCCCC1)c1cccs1,+
CCN(CC)c1ncc(C(=O)c2cc(Br)c(Br)s2)s1,i
Cc1nc(N)sc1N=Nc1ccc(F)cc1,+
CC(C)(C)C(=O)/C=c1\[nH]c(=O)/c(=C\c2cc(Br)cs2)s1,i
C/C(=N\Nc1nc(N)ncc1[N+](=O)[O-])c1cccs1,i
S=C(NNc1ccnc2cc(Cl)ccc12)Nc1ccc(Cl)cc1,i
c1nc(Oc2ccc3c(c2)CCC3)c2c3c(sc2n1)CCC3,i
Cn1c(-c2ccccc2)c(/C=N/Nc2nncc3ccccc23)c2ccccc21,+
CCc1ccc(C(=O)CSc2nnc(C3CC3)n2C2CC2)s1,i
CN(C)c1ccc(/C=C/c2ccc3ccccc3[n+]2C)cc1,i
Cc1ccc2nc(COC(=O)Cn3cnc4c3c(=O)n(C)c(=O)n4C)cc(=O)n2c1,i
Cc1nn(-c2ccccc2)c2c1P(=S)(Nc1ccc([N+](=O)[O-])cc1)/C(=C1/N(C)c3ccccc3C1(C)C)C=N2 (stereo not given),i
O=S(=O)(c1ccc(F)c(F)c1)N1CCNCC1,i
[O-]C(=C(C(=S)Nc1ccccc1)[n+]1ccccc1)c1cc2ccccc2o1,i
Cc1[nH]c2ccccc2c1N=Nc1cccnc1,i
FC(F)(F)c1ccc(Cl)c(Nc2nc3ccc(Cl)cc3o2)c1,i
Cc1nc(SCc2csc(C)n2)c2c3c(sc2n1)CCC3,i
c1ccc(N=Nc2ccc(-n3nncc3C34CC5CC(CC(C5)C3)C4)cc2)cc1,i
CC(OC(=O)c1cc2c(s1)CCC2)C(=O)NC(N)=O (stereo not given),i
CN1c2ccccc2N(C)C1c1cc(C(C)(C)C)c(O)c(C(C)(C)C)c1,i
O=C(N/N=C1\CCSc2ccc(F)cc21)C1COc2ccccc2O1 (stereo not given),i
O=C1C(=O)N(C2CCCC2)C(=O)N1CN1CCCC1c1cccs1 (stereo not given),i
CC1CCC(C(C)C)C(OC(=O)COC(=O)c2cccs2)C1 (stereo not given),i
FC(F)(F)c1nc(Sc2nnc(C3CC3)o2)c2ccccc2n1,i
CCN(CC)c1ccc(-c2n[nH]c(=S)n2CC)cc1,i
Cc1cc(C(=O)Cn2ncc(Cl)c(Cl)c2=O)c(C)n1CC1CCCO1 (stereo not given),i
O=C(CSc1nncs1)N(C1CCCC1)C1CCS(=O)(=O)C1 (stereo not given),i
Cc1ccc(N=Nc2cc(C(C)(C)C)cc(Br)c2O)cc1,+

# High-throughput results from PubChem BioAssay.
